Measurements published in PubChem BioAssay (Tox21).
“And” between values parts separate entries of the source, which are not always exact repeats. Equal entries are not always repeated. Records with an inconclusive call do not appear. The source holds several records for some structures; these can differ, active in one and inactive in another. The source made the active and inactive calls. Unless noted, calls follow the shape of the full dose curve.

Key:
[1] = Nuclear factor erythroid 2-related factor 2/antioxidant responsive element (Nrf2/ARE) small molecule agonists: qHTS cell viability counter screen in human keratinocytes (AID 1919968; active = well fitted curve in the direction sought with a large enough effect in the repeat runs; an effect the other way counts as inactive or inconclusive; also: nearly all actives have a fitted effect of over 55% in size; also: potency is read from the fitted curve at half-maximal effect)
Summary of the method: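 Seed 1,500 KeratinoSens cells per well, then incubate 5 h at 37 C/5% CO2. Add compounds in DMSO and incubate 23 h. Add CellTiter-Fluor, wait 1 h and read fluorescence.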

[2] = Nuclear factor erythroid 2-related factor 2/antioxidant responsive element (Nrf2/ARE) small molecule agonists: luciferase reporter gene qHTS assay in human keratinocytes (AID 1919969); also: nearly all actives have a fitted effect of over 35% in size; also: potency is read from the fitted curve at half-maximal effect
[3] = target: Gonadotropin-releasing hormone receptor (Homo sapiens) (UniProt P30968); experiment: Human gonadotropin-releasing hormone receptor (GnRHR) small molecule agonists, calcium flux assay in GnRHR-HEK293 cells (AID 1920063); also: nearly all actives have a fitted effect of over 35% in size
Summary of the method: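 Cells: HEK293 stably expressing human GnRHR. Steps: overnight (18 h) culture, 1 h calcium dye loading at 37 C, compound addition, kinetic fluorescence read at 480/540 nm. Each compound tested at 15 concentrations in triplicate.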

[4] = target: KiSS-1 receptor (Homo sapiens) (UniProt Q969F8); experiment: Human kisspeptin (KISS1R) small molecule agonists, calcium flux assay in KISS1R-HEK293 cells (AID 1920064; active = well fitted curve in the direction sought with a large enough effect in the repeat runs; an effect the other way counts as inactive or inconclusive)
Summary of the method: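 Cells plated and incubated 18 h; dye added, 1 h at 37 C; compounds in DMSO pinned in; signal read at 480/540 nm every second for 3 min. Each compound tested at 15 concentrations in triplicate.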

[5] = G protein-coupled receptor (GPCR) small molecule agonists, calcium flux assay: HEK293 wild type cell line counter screen (AID 1920065)
Summary of the method: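 Counter-screen of the Tox21 10K library for non-specific calcium release: dye-loaded cells received compounds in DMSO and were monitored by kinetic fluorescence (480/540 nm, 3 min). Fifteen concentrations, run in triplicate.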

[6] = p53 small molecule agonists, cell-based qHTS assay with human liver microsomes (AID 1963577);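 also: p53 response element beta-lactamase reporter cells with liver microsomes plus NADPH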
Summary of the method: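 HLM-supplemented p53RE-bla reporter assay: 16 h compound exposure at 37 C, microsomes and NADPH each 0.5 mg/mL final, read by fluorescence intensity.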

[7] = p53 small molecule agonists, cell-based qHTS assay with rat liver microsomes (AID 1963578)
Summary of the method: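 Quantitative HTS of the Tox21 10K library: p53RE-bla cells, rat liver microsomes plus NADPH at 0.5 mg/mL final each, 16 h at 37 C, beta-lactamase fluorescence detection.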

[8] = p53 small molecule agonists, cell-based qHTS assay with human liver microsomes: qHTS cell viability counter screen (AID 1963579); also: nearly all actives have a fitted effect of over 45% in size; also: potency is read from the fitted curve at half-maximal effect
Summary of the method: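 Viability of p53RE-bla cells is measured as CellTiter-Glo luminescence following a 16 h, 37 C incubation with compound, liver microsomes from human donors and NADPH.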

[9] = p53 small molecule agonists, cell-based qHTS assay with rat liver microsomes: qHTS cell viability counter screen (AID 1963580); also: nearly all actives have a fitted effect of over 45% in size
Summary of the method: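 In HCT-116 cells carrying a p53 response element-bla reporter, compounds were metabolically activated in situ by rat liver microsomes with NADPH over 16 h. Cell ATP content then served as the cytotoxicity measure.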

[10] = p53 small molecule agonists, cell-based qHTS assay: qHTS cell viability counter screen (AID 1963581); also: nearly all actives have a fitted effect of over 45% in size
Summary of the method: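 Cells: HCT-116 with p53 response element-driven beta-lactamase. Treatment: 16 h, 37 C, compounds in DMSO. Read: CellTiter-Glo luminescence after 30 min RT.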

[11] = p53 small molecule agonists, cell-based qHTS assay (AID 1963582; active = well fitted activation curve with a large enough effect in the signal ratio in the repeat runs, not every such curve was filed as active; the % refers to the signal ratio)
Summary of the method: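 Quantitative HTS in p53RE-bla cells: after a 5 h settling period, compounds delivered in DMSO were left on cells for 16 h at 37 C, and reporter induction was measured as fluorescence following 2 h substrate loading.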

[12] = target: 5-hydroxytryptamine receptor 2A (Homo sapiens) (UniProt P28223); experiment: 5-hydroxytryptamine receptor 2A (HTR2A) small molecule agonists, cell-based qHTS assay (AID 1963587); also: nearly all actives have a fitted effect of over 30% in size
Summary of the method: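 HTR2A-CHO cells, plated 18 h at 37 C/5% CO2, dye-loaded 1 h at 37 C; compounds in DMSO added by pin tool (agonist mode). Intracellular calcium flux read as kinetic fluorescence on FDSS over 2 min at 1 s intervals.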

[13] = target: Muscarinic acetylcholine receptor M1 (Homo sapiens) (UniProt P11229); experiment: Cholinergic receptor muscarinic 1 (CHRM1) small molecule antagonists, cell-based qHTS assay (AID 1963588); also: nearly all actives have a fitted effect of over 40% in size
Summary of the method: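 CHRM1-CHO calcium-flux assay, antagonist mode. Cells were seeded 18 h, dye-loaded 1 h at 37 C and given compound for 5 min at RT, then acetylcholine was added at 50nM. FDSS fluorescence was read 3 min; 15 concentrations, three runs.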

[14] = target: Muscarinic acetylcholine receptor M1 (Homo sapiens) (UniProt P11229); experiment: Cholinergic receptor muscarinic 1 (CHRM1) small molecule agonists, cell-based qHTS assay (AID 1963589); also: nearly all actives have a fitted effect of over 35% in size
Summary of the method: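 Agonist-mode qHTS in CHO cells stably carrying human muscarinic M1. Intracellular calcium is tracked by fluorescence every second after compound transfer; each compound runs at 15 concentrations in three independent runs.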

[15] = cAMP Responsive Elements (CRE) small molecule agonists, cell-based qHTS assay (AID 1963590)
Summary of the method: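 Agonist mode qHTS in CRE-bla HEK 293T cells: compounds dosed from DMSO for 3 h at 37 C/5% CO2, followed by LiveBLAzer B/G FRET substrate for 2 h at room temperature.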

[16] = cAMP Responsive Elements (CRE) small molecule antagonists, cell-based qHTS assay (AID 1963591; active = well fitted inhibition curve with a large enough effect in the signal ratio in the repeat runs, not every such curve was filed as active; the % refers to the signal ratio)
Summary of the method: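 Antagonist mode: test compounds are co-incubated with the adenylyl cyclase activator NKH477 (0.25 uM final) on CRE-bla HEK293T cells for 3 h at 37 °C, followed by LiveBLAzer substrate loading.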

[17] = target: Beta-2 adrenergic receptor (Homo sapiens) (UniProt P07550); experiment: Adrenergic beta2 receptor (ADRB2) small molecule antagonists, cell-based qHTS assay (AID 1963592); also: nearly all actives have a fitted effect of over 50% in size; also: potency is read from the fitted curve at half-maximal effect
Summary of the method: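 Cells (CHO, stable ADRB2 overexpression) incubated 18-20hr at 37C; compounds added from DMSO; agonist mix (1nM isoproterenol, 100uM IBMX, 25uM Ro-20-1724) added; 0.5hr RT; d2-cAMP and anti-cAMP-cryptate added; 1hr RT; 665/615 nm read.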

[18] = target: D(2) dopamine receptor (Homo sapiens) (UniProt P14416); experiment: Dopamine D2 receptor (DRD2) small molecule agonists, cell-based qHTS assay (AID 1963594); also: nearly all actives have a fitted effect of over 35% in size
Summary of the method: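 HEK293 cells stably expressing DRD2 were cultured 24 h at 37 C, then given Ro20-1724 (0.1 mM final) and compounds for 10 min at room temperature. NKH477 (200nM) was then added for 30 min. cAMP was read by HTRF.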

[19] = target: D(2) dopamine receptor (Homo sapiens) (UniProt P14416); experiment: Dopamine D2 receptor (DRD2) small molecule antagonists, cell-based qHTS assay (AID 1963595; active = well fitted inhibition curve with a large enough effect in the signal ratio in the repeat runs, with a control signal flat; the % refers to the signal ratio)
Summary of the method: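 HTRF cAMP read-out at 665 and 620 nm emission (340 nm excitation). Antagonist mode: compounds were tested against 12 nM quinpirole in DRD2-HEK293 cells, with 200 nM NKH477 raising cAMP and 0.1 mM Ro20-1724 blocking its breakdown.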

[20] = target: 5-hydroxytryptamine receptor 2A (Homo sapiens) (UniProt P28223); experiment: 5-hydroxytryptamine receptor 2A (HTR2A) small molecule antagonists, cell-based qHTS assay (AID 1963586); also: nearly all actives have a fitted effect of over 45% in size
Summary of the method: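 Antagonist-mode intracellular calcium assay: DOI (4 nM) added after 5 min compound pre-incubation at room temperature to dye-loaded HTR2A-CHO cells. Fluorescence followed for 3 min, sampled every second.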

Measured: Potency

Sequence of D(2) dopamine receptor (Homo sapiens) (P14416 whole entry, looked up): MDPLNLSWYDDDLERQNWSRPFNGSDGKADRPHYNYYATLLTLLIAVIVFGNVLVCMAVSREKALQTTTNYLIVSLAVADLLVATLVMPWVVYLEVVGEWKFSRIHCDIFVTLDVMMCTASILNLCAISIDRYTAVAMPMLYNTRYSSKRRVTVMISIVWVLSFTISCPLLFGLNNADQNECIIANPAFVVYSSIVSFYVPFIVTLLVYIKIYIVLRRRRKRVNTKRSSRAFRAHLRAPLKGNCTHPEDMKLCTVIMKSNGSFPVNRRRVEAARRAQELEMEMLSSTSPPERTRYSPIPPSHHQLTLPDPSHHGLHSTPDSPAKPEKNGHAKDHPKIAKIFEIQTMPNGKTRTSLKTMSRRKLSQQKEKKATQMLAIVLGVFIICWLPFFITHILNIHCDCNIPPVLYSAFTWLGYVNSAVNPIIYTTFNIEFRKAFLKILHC
Sequence of Gonadotropin-releasing hormone receptor (Homo sapiens) (P30968 whole entry, looked up): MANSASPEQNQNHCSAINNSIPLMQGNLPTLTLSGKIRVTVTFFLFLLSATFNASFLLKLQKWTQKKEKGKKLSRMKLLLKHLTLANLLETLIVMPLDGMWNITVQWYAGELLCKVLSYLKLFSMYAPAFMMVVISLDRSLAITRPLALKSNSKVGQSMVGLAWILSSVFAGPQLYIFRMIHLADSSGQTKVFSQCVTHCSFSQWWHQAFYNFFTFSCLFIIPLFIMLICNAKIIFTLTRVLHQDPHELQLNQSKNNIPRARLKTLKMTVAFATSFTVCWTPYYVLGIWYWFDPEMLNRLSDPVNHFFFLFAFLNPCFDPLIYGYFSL
Sequence of KiSS-1 receptor (Homo sapiens) (Q969F8 whole entry, looked up): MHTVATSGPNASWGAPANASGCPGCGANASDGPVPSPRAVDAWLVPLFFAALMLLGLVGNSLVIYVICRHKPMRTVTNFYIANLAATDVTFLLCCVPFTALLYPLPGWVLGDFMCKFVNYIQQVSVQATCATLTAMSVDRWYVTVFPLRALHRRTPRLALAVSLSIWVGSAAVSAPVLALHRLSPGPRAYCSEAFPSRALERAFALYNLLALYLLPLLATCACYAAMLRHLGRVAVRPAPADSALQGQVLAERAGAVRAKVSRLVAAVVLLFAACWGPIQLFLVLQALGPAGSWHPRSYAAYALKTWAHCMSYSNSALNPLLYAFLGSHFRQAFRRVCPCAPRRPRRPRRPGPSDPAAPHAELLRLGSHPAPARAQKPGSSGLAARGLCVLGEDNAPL
Sequence of Beta-2 adrenergic receptor (Homo sapiens) (P07550 whole entry, looked up): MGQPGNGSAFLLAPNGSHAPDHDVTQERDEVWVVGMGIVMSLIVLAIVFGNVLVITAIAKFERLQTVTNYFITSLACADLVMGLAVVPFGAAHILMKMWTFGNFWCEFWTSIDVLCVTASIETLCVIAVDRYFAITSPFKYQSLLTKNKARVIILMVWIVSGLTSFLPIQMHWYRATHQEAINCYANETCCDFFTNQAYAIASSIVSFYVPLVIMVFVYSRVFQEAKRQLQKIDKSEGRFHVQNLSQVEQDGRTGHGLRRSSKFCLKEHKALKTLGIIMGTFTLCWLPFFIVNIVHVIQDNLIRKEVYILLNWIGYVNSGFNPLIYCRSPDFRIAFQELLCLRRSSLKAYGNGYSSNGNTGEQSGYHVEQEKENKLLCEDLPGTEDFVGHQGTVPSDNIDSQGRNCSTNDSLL
Sequence of 5-hydroxytryptamine receptor 2A (Homo sapiens) (P28223 whole entry, looked up): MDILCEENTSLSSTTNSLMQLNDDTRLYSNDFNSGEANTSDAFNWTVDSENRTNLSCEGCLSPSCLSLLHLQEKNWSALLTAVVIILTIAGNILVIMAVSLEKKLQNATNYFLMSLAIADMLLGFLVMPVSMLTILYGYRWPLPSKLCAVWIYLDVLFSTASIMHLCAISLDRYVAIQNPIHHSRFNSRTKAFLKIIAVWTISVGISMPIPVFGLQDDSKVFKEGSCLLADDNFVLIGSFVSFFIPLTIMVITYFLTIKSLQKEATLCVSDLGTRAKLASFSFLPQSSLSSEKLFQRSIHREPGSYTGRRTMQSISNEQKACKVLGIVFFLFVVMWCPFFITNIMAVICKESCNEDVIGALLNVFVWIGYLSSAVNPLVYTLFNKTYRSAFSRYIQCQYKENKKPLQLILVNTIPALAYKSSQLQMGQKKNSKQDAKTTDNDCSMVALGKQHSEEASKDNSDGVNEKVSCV
Sequence of Muscarinic acetylcholine receptor M1 (Homo sapiens) (P11229 whole entry, looked up): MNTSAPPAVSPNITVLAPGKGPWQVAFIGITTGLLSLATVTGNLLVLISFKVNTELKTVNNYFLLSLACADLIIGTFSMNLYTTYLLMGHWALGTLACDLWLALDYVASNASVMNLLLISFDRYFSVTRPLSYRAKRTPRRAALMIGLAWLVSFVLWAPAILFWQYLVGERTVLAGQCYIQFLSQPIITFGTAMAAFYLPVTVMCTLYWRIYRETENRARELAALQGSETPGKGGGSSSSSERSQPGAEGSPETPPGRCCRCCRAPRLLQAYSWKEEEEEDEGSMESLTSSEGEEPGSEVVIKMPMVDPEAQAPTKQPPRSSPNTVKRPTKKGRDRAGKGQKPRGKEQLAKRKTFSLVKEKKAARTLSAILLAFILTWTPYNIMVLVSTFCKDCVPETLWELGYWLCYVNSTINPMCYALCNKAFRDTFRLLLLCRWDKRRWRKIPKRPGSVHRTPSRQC

O=C1OC(CN2CCOCC2)CN1/N=C/c1ccc([N+](=O)[O-])o1 (stereo not drawn)
not listed: [20]
inactive: all other assays above

CC(O)CCCCn1c(=O)c2c(ncn2C)n(C)c1=O (stereo not drawn)
not listed: [20]
inactive: all other assays above

COc1ccc(NC(C)=O)cc1
not listed: [13] | [19] | [20]
inactive: all other assays above

O=C1OCCO1
not listed: [13] | [19] | [20]
inactive: all other assays above

CCCCOCCOCCOCCO
30.3 µM (active) and inactive: [17]
not listed: [12] | [20]
inactive: all other assays above

C=CCOCC(CO)(COCC=C)COCC=C
not listed: [20]
inactive: all other assays above

CC(=O)OCC(=O)Nc1cc(C#N)cc(NC(=O)COC(C)=O)c1Cl
not listed: [14] | [18] | [20]
inactive: all other assays above

C[C@@H](O)[C@H]1C(=O)N2C(C(=O)O)=C(SCCN=CN)C[C@H]12
not listed: [20]
inactive: all other assays above

OCCCCl
not listed: [11] | [19]
inactive: all other assays above

Oc1ccc(/C=C/c2cc(O)cc(O)c2)cc1
active: [2] 4.9 µM and 7.7 µM and 11.9 µM
not listed: [12] | [13] | [14] | [15] | [20]
inactive: all other assays above

CC(C)(C)CC(C)(C)c1ccc(OCCOCC[N+](C)(C)Cc2ccccc2)cc1
active: [1] 24.3 µM and 10.6 µM
20.4 µM (active) and inactive: [8]
not listed: [12] | [13] | [14] | [15] | [17] | [19] | [20]
inactive: all other assays above

CC(=O)N[C@@H](Cc1ccc(O)cc1)C(=O)O
not listed: [20]
inactive: all other assays above

NCCN1CCNC1=O
not listed: [16] | [20]
inactive: all other assays above

Nc1cc(-c2ccncc2)c[nH]c1=O
not listed: [12] | [13] | [14] | [18] | [20]
inactive: all other assays above
